The target of experiment [1] is Tyrosine-protein kinase receptor UFO (Homo sapiens) (UniProt P30530). The following applies: at 1 µM.
Experiment [2] deals with Tyrosine-protein kinase Blk (Homo sapiens) (UniProt P51451). The following applies: at 0.1 µM.
For experiment [3] the target is unchanged. The following applies: at 1 µM.
Experiment [4] addresses T1, Cytoplasmic tyrosine-protein kinase BMX (Homo sapiens) (UniProt P51813).
T1 sequence (whole entry): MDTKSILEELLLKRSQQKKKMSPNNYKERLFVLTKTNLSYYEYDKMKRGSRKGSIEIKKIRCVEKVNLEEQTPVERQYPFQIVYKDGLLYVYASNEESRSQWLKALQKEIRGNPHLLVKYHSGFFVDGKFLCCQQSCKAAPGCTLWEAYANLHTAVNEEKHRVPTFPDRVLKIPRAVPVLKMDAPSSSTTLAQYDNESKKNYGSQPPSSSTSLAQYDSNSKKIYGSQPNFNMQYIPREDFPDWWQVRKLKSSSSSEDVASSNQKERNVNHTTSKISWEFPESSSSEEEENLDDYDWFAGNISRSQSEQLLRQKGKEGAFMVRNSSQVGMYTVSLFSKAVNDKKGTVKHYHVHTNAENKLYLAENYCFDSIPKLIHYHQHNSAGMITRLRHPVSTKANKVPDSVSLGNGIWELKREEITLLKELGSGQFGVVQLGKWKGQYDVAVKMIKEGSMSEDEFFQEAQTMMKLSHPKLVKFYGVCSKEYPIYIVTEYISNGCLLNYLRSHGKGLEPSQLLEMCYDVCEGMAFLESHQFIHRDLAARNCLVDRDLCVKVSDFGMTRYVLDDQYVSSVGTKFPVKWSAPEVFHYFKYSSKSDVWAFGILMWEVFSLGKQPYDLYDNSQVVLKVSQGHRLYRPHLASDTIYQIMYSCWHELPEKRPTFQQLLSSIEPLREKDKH
The note with it: at 0.1 µM.

Experiment [5] addresses T1, Cytoplasmic tyrosine-protein kinase BMX (Homo sapiens). The note with it: at 1 µM.
The target of experiment [6] is Protein-tyrosine kinase 6 (Homo sapiens) (UniProt Q13882). The following applies: at 0.1 µM.
For experiment [7] the target is unchanged. The note with it: at 1 µM.
In experiment [8] the target is Tyrosine-protein kinase BTK (Homo sapiens) (UniProt Q06187). The note with it: at 0.1 µM.
The target is the same in experiment [9]. The following applies: at 1 µM.
For experiment [10], the target named is Tyrosine-protein kinase CSK (Homo sapiens) (UniProt P41240). The following applies: at 0.1 µM.
The target is the same in experiment [11]. The note with it: at 1 µM.
The target of experiment [12] is T2, Discoidin domain-containing receptor 2 (Homo sapiens) (UniProt Q16832).
T2 sequence (whole entry): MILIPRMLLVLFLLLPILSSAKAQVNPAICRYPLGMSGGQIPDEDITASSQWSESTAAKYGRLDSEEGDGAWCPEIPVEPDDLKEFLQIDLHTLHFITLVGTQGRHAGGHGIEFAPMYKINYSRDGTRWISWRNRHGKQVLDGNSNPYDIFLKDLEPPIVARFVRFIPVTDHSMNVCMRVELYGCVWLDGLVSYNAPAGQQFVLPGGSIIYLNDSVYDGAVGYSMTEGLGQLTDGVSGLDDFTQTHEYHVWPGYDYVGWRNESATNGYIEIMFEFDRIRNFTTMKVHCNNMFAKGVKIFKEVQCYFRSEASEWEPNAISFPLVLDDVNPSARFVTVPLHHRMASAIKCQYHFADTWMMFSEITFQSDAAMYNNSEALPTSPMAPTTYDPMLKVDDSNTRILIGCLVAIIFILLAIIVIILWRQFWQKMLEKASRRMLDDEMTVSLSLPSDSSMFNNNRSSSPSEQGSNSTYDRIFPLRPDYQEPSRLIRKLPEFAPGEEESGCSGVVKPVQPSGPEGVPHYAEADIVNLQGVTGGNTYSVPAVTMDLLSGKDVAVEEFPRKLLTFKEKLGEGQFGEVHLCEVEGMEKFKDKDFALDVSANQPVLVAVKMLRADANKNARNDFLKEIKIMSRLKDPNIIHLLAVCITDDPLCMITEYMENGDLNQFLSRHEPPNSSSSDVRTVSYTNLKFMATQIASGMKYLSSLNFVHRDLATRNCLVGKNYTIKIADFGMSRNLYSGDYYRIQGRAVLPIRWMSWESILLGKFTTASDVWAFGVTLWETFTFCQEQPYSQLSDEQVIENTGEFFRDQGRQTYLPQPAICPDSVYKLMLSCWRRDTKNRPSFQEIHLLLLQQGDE
The following applies: at 0.1 µM.

In experiment [13] the target is T2, Discoidin domain-containing receptor 2 (Homo sapiens). The following applies: at 1 µM.
In experiment [14] the target is Epidermal growth factor receptor (Homo sapiens) (UniProt P00533). The note with it: at 0.1 µM.
The target is the same in experiment [15]. The following applies: at 1 µM.
The subject of experiment [16] is Epidermal growth factor receptor (Homo sapiens), P00533 [L858R]. The following applies: at 0.1 µM.
The test system is the same in experiment [17]. The following applies: at 1 µM.
Experiment [18] concerns Epidermal growth factor receptor (Homo sapiens), P00533 [L861Q]. The note with it: at 0.1 µM.
For experiment [19] the test system is unchanged. The note with it: at 1 µM.
For experiment [20], the system named is Epidermal growth factor receptor (Homo sapiens), P00533 [T790M]. The note with it: at 0.1 µM.
Epidermal growth factor receptor (Homo sapiens), P00533 [T790M], sequence (P00533 whole entry T790M): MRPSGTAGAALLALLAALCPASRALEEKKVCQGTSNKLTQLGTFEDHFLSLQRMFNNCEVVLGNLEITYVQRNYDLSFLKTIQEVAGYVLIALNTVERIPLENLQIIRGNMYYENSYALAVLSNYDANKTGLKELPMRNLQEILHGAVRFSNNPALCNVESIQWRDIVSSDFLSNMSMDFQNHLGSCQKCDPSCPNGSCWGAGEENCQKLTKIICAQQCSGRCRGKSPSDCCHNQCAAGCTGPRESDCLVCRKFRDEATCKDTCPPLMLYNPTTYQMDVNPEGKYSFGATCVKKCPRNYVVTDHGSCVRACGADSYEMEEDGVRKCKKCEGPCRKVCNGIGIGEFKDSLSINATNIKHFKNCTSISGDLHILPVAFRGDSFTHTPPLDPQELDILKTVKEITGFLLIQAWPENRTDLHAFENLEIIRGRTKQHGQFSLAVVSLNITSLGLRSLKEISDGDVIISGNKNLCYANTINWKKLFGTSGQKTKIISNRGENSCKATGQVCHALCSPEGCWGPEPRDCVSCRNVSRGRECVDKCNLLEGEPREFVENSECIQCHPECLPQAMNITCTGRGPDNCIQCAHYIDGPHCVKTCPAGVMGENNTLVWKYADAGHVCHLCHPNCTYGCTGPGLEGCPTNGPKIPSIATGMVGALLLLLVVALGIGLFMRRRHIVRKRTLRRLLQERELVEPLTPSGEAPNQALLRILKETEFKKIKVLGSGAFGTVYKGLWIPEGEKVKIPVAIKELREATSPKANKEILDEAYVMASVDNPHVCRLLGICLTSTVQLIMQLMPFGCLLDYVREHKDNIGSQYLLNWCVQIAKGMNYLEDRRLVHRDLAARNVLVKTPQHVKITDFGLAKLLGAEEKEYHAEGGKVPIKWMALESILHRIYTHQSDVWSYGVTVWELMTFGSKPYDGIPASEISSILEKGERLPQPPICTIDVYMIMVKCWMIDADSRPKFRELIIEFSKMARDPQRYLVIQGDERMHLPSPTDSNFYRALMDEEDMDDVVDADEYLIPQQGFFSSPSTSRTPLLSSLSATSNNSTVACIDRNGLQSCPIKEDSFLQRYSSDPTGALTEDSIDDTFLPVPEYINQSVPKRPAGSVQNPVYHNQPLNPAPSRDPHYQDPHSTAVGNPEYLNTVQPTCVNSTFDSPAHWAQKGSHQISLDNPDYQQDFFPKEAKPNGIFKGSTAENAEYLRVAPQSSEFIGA

Tyrosine-protein kinase CSK (Homo sapiens), sequence (P41240 2-450 limits assumed): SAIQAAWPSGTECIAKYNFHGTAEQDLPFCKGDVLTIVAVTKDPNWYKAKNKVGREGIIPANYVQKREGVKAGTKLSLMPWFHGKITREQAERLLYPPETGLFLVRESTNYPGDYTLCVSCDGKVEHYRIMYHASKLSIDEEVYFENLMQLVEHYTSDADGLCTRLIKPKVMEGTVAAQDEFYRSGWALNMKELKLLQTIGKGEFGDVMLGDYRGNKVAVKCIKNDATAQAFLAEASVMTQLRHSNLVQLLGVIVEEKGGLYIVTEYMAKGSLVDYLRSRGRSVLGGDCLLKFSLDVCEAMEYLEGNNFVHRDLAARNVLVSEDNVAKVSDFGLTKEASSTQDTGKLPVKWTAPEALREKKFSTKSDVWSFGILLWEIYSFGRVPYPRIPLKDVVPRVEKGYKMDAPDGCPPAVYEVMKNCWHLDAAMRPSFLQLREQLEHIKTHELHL
Tyrosine-protein kinase Blk (Homo sapiens), sequence (P51451 2-505 limits assumed): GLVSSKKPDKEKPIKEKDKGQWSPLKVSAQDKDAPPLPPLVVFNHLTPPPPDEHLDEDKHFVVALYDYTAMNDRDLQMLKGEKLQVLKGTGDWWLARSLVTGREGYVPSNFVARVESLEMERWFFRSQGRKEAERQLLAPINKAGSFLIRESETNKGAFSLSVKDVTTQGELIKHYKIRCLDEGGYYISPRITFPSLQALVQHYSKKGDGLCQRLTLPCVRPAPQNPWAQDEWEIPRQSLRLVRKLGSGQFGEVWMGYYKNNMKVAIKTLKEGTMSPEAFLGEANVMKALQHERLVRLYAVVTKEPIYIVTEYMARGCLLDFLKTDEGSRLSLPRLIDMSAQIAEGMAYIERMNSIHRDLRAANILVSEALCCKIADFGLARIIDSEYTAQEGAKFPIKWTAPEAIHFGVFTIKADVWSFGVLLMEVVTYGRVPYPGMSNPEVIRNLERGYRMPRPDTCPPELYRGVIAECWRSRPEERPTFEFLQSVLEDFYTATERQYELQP
Protein-tyrosine kinase 6 (Homo sapiens), sequence (Q13882 whole entry, looked up): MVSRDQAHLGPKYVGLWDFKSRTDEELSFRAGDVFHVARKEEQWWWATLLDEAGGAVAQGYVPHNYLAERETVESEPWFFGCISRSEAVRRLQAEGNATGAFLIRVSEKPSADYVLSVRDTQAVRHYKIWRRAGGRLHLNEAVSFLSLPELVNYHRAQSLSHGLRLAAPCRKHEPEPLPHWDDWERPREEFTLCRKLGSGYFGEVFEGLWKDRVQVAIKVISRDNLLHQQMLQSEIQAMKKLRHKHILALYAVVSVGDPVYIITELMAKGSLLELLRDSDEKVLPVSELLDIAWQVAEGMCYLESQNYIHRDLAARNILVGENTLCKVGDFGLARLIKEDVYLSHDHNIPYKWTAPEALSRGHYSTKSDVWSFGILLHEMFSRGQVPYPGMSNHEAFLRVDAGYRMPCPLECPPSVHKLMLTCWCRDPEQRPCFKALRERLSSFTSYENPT
Epidermal growth factor receptor (Homo sapiens), P00533 [L861Q], sequence (P00533 whole entry L861Q): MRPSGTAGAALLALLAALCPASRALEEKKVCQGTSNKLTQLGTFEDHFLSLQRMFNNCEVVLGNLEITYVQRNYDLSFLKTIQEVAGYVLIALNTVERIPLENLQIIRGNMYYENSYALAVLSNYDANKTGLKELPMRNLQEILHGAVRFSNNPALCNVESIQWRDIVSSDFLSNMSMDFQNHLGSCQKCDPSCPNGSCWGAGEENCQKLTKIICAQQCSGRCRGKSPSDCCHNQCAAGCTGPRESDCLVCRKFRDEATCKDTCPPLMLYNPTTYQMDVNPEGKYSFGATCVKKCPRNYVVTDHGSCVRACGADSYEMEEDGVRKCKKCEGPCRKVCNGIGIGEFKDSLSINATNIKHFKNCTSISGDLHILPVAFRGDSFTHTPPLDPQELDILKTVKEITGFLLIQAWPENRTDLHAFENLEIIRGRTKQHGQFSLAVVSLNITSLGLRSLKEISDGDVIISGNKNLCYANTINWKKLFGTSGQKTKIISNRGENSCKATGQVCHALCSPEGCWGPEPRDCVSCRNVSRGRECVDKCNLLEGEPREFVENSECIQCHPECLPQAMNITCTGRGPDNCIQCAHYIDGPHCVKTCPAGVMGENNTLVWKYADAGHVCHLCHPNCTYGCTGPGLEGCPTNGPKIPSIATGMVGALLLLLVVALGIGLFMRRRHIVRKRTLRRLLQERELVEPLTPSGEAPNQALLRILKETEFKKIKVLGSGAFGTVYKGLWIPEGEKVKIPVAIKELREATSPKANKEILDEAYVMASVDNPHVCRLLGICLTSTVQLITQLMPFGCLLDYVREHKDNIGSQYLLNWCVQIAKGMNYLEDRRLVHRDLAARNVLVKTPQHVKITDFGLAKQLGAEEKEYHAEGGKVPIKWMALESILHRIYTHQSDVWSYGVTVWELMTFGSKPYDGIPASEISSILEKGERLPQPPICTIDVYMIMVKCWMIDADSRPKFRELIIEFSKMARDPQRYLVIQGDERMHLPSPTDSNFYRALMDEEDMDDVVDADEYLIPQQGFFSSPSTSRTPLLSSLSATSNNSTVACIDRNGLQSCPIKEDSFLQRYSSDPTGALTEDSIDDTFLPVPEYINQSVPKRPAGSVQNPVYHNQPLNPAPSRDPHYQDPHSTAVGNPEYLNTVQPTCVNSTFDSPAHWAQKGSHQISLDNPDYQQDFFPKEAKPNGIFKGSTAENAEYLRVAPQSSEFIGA
Epidermal growth factor receptor (Homo sapiens), sequence (P00533 whole entry): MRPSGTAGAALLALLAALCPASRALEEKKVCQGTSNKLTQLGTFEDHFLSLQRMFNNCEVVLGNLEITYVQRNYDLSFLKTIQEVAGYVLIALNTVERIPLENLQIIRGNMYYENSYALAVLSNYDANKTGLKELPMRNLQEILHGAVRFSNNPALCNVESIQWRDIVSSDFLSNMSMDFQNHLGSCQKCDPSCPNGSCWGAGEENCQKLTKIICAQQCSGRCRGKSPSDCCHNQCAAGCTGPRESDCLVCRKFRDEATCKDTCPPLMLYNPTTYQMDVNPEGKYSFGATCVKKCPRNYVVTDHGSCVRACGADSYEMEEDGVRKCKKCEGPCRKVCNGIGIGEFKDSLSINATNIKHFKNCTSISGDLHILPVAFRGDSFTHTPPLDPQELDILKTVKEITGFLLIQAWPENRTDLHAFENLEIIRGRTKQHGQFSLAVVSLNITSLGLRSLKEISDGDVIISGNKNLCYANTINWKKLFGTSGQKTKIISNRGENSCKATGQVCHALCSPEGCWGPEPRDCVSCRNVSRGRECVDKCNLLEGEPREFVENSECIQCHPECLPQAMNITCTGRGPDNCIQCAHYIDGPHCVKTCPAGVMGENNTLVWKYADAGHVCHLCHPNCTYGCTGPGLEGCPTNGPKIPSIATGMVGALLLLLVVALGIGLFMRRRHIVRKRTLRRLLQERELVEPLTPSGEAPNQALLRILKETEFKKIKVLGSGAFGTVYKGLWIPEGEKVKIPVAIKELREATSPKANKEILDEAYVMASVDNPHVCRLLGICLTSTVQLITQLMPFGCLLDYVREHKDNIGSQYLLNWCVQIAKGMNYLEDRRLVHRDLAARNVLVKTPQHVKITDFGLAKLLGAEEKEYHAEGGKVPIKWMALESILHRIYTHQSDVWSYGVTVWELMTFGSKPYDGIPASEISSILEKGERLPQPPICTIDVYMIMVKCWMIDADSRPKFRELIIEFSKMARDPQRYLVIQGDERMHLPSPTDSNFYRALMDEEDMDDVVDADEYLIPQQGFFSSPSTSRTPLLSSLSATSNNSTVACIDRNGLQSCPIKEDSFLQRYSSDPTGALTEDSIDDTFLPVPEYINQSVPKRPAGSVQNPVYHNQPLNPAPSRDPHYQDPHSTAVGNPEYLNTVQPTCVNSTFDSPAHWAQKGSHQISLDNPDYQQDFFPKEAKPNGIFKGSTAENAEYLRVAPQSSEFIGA

With `Fc1cccc(COc2ccc(Nc3ncncc3C#Cc3ccccc3)cc2Cl)c1`, the inhibition in experiment [1] was -6.13%; in [2], 3.22%; in experiment [3], 3.19%; in experiment [4] it was -2.36%; in experiment [5], 5.09%; in experiment [6], 6.04%. Besides, the inhibition in experiment [7] is 7.36%; in experiment [8], 1.18%; in [9], 0.79%; in [10] it was 2.79%; in [11] it was 6.87%; in experiment [12], 1.28%. Moreover, the inhibition in experiment [13] was 1.92%; in experiment [14], 23.9%; in experiment [15], 72.5%; in [16] it was 3.93%; in experiment [17], 21.7%; in experiment [18] it was 16.6%. For the same compound, the values for the inhibition in experiment [19] and in [20] were 30.2% and 3.89%, respectively.

Regarding `CS(=O)(=O)CCNCc1ccoc1-c1ccc2ncnc(Nc3ccc(OCc4ccccc4)cc3)c2c1`, the inhibition is 1.55% in experiment [1]; 0.99% in [2]; 7.84% in [3]; 1.55% in [4]; 3.4% in experiment [5]; 1.71% in [6]. For the same compound, the inhibition in experiment [7] was found to be 8.3%; in experiment [8], 0.01%; in experiment [9] it was 0.8%; in experiment [10], 2.96%; in [11] it was 4.64%; in experiment [12], 5.97%. For the same compound, the inhibition in experiment [13] was 7.08%; in [14] it was 66.8%; in [15], 86.2%; in experiment [16] it was 14.5%; in experiment [17] it was 51.2%; in [18] it was 25.4%. Also, the inhibition in experiment [19] worked out at 42.1%; in experiment [20], 0.03%.

Consider `Cc1nnc(-c2cccc(-c3ccc(C(=O)NCC4CC4)cc3)c2)o1`, for which the inhibition in experiment [1] is -8.4%; in experiment [2], 3.6%; in experiment [3], 1.41%; in experiment [4], -0.51%; in [5], 5.89%; in experiment [6], 6.64%. The inhibition in [7] worked out at 7.36%; in experiment [8] it was 0.03%; in experiment [9] it was 1.05%; in experiment [10], 7.99%; in experiment [11], 7.37%; in experiment [12], 2.21%. For the same compound, the inhibition in experiment [13] stood at 3.42%; in experiment [14] it was 1.17%; in experiment [15], 3.25%; in experiment [16], 2.9%; in experiment [17], 6.91%; in [18], 3.75%. Further, the figures for the inhibition in experiment [19] and in [20] were 5.65% and 3.93%, respectively.

For `CN(C)CCNC(=O)Nc1ccc(N(C)c2ccnc(Nc3ccc(CS(C)(=O)=O)cc3)n2)cc1`, the inhibition in experiment [1] was -0.6%; in [2], 2.78%; in [3] it was 9.64%; in experiment [4] it was 3.74%; in experiment [5], 10.5%; in experiment [6] it was 4.92%. The inhibition worked out at 5.13% in experiment [7]; 2.45% in [8]; 3.65% in experiment [9]; 3.68% in [10]; 1.47% in experiment [11]; 0.92% in experiment [12]. Also, the inhibition in experiment [13] was 9.89%; in experiment [14], 1.32%; in [15], 3.79%; in [16], 3.58%; in experiment [17], 3.5%; in [18], 2.9%. Further, the inhibition in experiment [19] was 2.38%; in experiment [20] it was 3.69%.

Take `COc1ccccc1-c1cc(/C=C2\C(=O)Nc3ncc(Br)cc32)cc(Br)c1O`: the inhibition is -1.51% in experiment [1]; 2.49% in experiment [2]; 10.7% in experiment [3]; 0.75% in experiment [4]; 6.48% in [5]; 5.88% in experiment [6]. Also, the inhibition is 3.92% in experiment [7]; 1.5% in experiment [8]; 2.07% in experiment [9]; 3.21% in experiment [10]; 3.65% in experiment [11]; 2.75% in experiment [12]. Further, the inhibition in experiment [13] is 10.6%; in experiment [14], -0.76%; in [15], 2.08%; in [16], -0.74%; in experiment [17], 0.61%; in experiment [18], 2.99%. For the same compound, the inhibition stood at 4.29% in experiment [19] and 1.88% in experiment [20].

For `COc1ccc(-c2nn3ncccc3c2-c2ccnc(Nc3ccc(F)c(F)c3)n2)cc1`, the inhibition in experiment [1] is -3.4%; in experiment [2] it was 3.7%; in [3], 7.65%; in experiment [4] it was 6.68%; in experiment [5] it was 6.9%; in [6], 9.68%. In addition, the inhibition in [7] amounted to 46.2%; in experiment [8], 0.77%; in [9], 0.68%; in [10], 4.89%; in [11], 8.37%; in [12], 4.41%. For the same compound, the inhibition turned out to be 34.7% in experiment [13]; 1.6% in experiment [14]; 9.46% in [15]; 3.72% in [16]; 21.4% in experiment [17]; 3.55% in [18]. Further, the values for the inhibition in [19] and in experiment [20] were 10.2% and 3.23%, respectively.

On to `c1ccc(-c2n[nH]cc2-c2ccnc(-c3ccc(OCCn4ccnc4)cc3)c2)nc1`, for which the inhibition is -0.26% in experiment [1]; -0.32% in experiment [2]; 1.78% in experiment [3]; -0.48% in [4]; 0.53% in experiment [5]; 2.69% in [6]. Besides, the inhibition in experiment [7] was 8.22%; in experiment [8], 0.31%; in experiment [9], -1.64%; in experiment [10], 1%; in experiment [11], 1.94%; in experiment [12], 0.36%. The inhibition is 1.9% in experiment [13]; 0.25% in experiment [14]; 5.66% in experiment [15]; 1.97% in experiment [16]; 24.5% in [17]; -0.83% in experiment [18]. Besides, the inhibition in experiment [19] is 5.84%; in experiment [20], -1.24%.

One may read the inhibition as the drop in the measured response relative to a control, in per cent.

These data come from ChEMBL document CHEMBL1961873, “Compounds: GSK PKIS; Assays: Nanosyn kinase panel” (2012).
